From PubChem BioAssay
Hits are enriched below; roughly 21% of the tested compounds scored in any of these assays.
AMA1-RON2 inh = disrupts binding of P. falciparum AMA1 to RON2 | AlphaScreen AMA1-biotinylated RON2 peptide binding | Potency, µM (doses to about 58.2 µM), usual class: inhibitors | 360,000 compounds, 0.2% hits; note: nearly all actives have a fitted effect of over 45% in size
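AMA1 (3D7) with his tag at 25 nM final met compounds first, then biotinylated RON2 peptide at 25 nM; detection used donor plus acceptor beads, 10 µg/mL apiece, read by AlphaScreen after 30 min at room temperature.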
CHX counter-1 = counter-screen hit for Shiga toxin inhibitors, cycloheximide; 300,000 compounds, 12% hits; cell reporter, cycloheximide protein synthesis inhibition counterscreen; max response, %; AID 2314; in the data active = max response mostly above about 13%, no sharp cut-off; inactive = mostly below about 14%; note: read at 38.3 µM for the half of the compounds with a filed dose
Pf growth 96h = P. falciparum growth inhibition at 96 hours. P. falciparum luciferase reporter growth, 96 h. Potency, µM (titrated, usually from 28.7 µM), hits mostly inhibitors. 320,000 compounds, 6.9% hits. AID 504834
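P. falciparum expressing integrated firefly luciferase, in erythrocytes at 2% hematocrit, 0.05% parasitemia, incubated with compounds 96 h at 37 C, 5% CO2. Growth inhibition read as loss of luminescence; two-generation exposure targets delayed-death apicoplast inhibitors.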
Shiga toxin inh = Shiga toxin inhibition; Vero cells, Shiga toxin protein synthesis inhibition reporter; inhibition, % at 38.7 µM; 290,000 compounds, 9.2% hits; in the data active = inhibition mostly above about 28%, no sharp cut-off; inactive = mostly below about 43%
HCV inh = HCV inhibition | 340,000 compounds, 3.4% hits | Potency, µM (top dose mostly 41.8 µM), actives largely listed as inhibitors | AID 651820 | Huh7.5.1 HCVcc-Cre infection, luciferase reporter, 44 h
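Infectious HCV cell culture screen: compound-treated cells (1,000/well, pre-plated 4 h) are infected with HCVcc-Cre at roughly 0.5 moi and grown 44 h. Infection is quantified by luciferase signal after 15 min substrate incubation at room temperature.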
Pf growth 48h = inhibits P. falciparum growth in the first generation, 48 h. AID 504832. 310,000 compounds, 5.9% hits. Potency, µM (top dose mostly 28.7 µM), usual class: inhibitors. P. falciparum luciferase growth in erythrocytes, 48 h
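Compounds are pin-transferred into medium, infected erythrocytes (2% hematocrit, 0.1% parasitemia final) are added, and plates sit one parasite generation at 37 C in 5% CO2. Detection reagent is then added and luminescence measured.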
CHX counter-2 = protein synthesis counter-screen activity for Shiga toxin hits | shares compounds with Shiga toxin inh | Cycloheximide counterscreen, protein synthesis reporter, Shiga toxin assay | Potency, µM (doses to about 38.3 µM), actives largely listed as activators | 510 compounds, 3% hits; calls by dose curve
Each line names hits and unclear results; the compound was inactive in the other large screens (follow-up assays come after a bar, where shown). Unless noted, calls come from the whole dose curve; as a rule, active = well fitted curve in the direction sought with a large enough effect; inconclusive = small, poorly fitted or top-dose-only effect, or another doubt; inactive = no such curve, though single readings can be large; an effect the other way counts as inactive or inconclusive.

c1ccc2c(N3CCCC3)nc(-c3ccncc3)nc2c1	Pf growth 96h inconclusive, HCV inh inconclusive, Pf growth 48h inconclusive
COc1cc(/C=C2/NC(=O)N(CC(=O)Nc3ccc(C)cc3)C2=O)ccc1Oc1ccc([N+](=O)[O-])cn1	none
O=C(NCC1CCCO1)Nc1ccc2c(c1)OCO2 (stereo not drawn)	Pf growth 96h inconclusive, Shiga toxin inh 43 | CHX counter-2 inconclusive
COc1ccccc1NC(=O)c1ccccc1C(=O)N(C)Cc1ccccc1	none (no result: CHX counter-1, Pf growth 96h, Shiga toxin inh, Pf growth 48h)
CCC(=O)Nc1ccc(C(=O)NNC(=O)c2ccccc2)cc1	Shiga toxin inh 32 | CHX counter-2 inactive
CC(C)NC(=O)C1(S(=O)(=O)c2ccccc2)CC=CC1	none
C=CCNc1sc(C(=O)c2ccccc2)c(N)c1-c1nc2ccccc2s1	Pf growth 96h inconclusive, Shiga toxin inh 73, Pf growth 48h inconclusive | CHX counter-2 inconclusive
Cc1cc(-n2ccnc2)n2c(nc3ccccc32)c1C#N	none (no result: Pf growth 48h)
O=C(Cn1ncc2c(=O)oc3ccccc3c21)N(Cc1ccco1)C1CCCCC1	Pf growth 96h inconclusive, Shiga toxin inh 48 | CHX counter-2 inactive
Cc1cccc(C)c1N1CCN(C(c2cc3ccccc3o2)c2nnnn2C(C)(C)C)CC1 (stereo not drawn)	none (no result: CHX counter-1, Pf growth 96h, Shiga toxin inh, HCV inh, Pf growth 48h)
COC(=O)[C@@]1(Cc2ccc(OC)cc2)[C@H]2c3cc(C(=O)N4CCCC4)n(CCc4ccc(OC)c(Br)c4)c3C[C@H]2CN1C(=O)c1ccccc1	none (no result: CHX counter-1, Pf growth 96h, Shiga toxin inh, HCV inh, Pf growth 48h)
COCCNC(=O)C1(C)CCN(C(=O)c2ccc3sccc3c2)C1 (stereo not drawn)	none (no result: CHX counter-1, Pf growth 96h, Shiga toxin inh, HCV inh, Pf growth 48h)
CN1CCN(C(=O)c2ccc(-n3cccc3)cc2)CC1	Shiga toxin inh 32, HCV inh inconclusive | CHX counter-2 inactive
Cc1ccc2nc(-c3ccccc3)cc(C(=O)NCC3CCCO3)c2c1 (stereo not drawn)	Shiga toxin inh 40 | CHX counter-2 inactive
Cc1cc(N2CCCc3ccccc32)n2ncnc2n1	none
COc1ccc2nc(SCC(=O)Nc3ccc4c(c3)CCC4)[nH]c2c1	Shiga toxin inh 42 | CHX counter-2 inactive
COc1ccc(OC)c2c1C(=O)CC2C (stereo not drawn)	none (no result: CHX counter-1, Pf growth 96h, Shiga toxin inh, HCV inh, Pf growth 48h)
Cc1ccc(-n2c(C)c(C)c3c(N)ncnc32)cc1	Shiga toxin inh 34 | CHX counter-2 inactive
Cc1cccc(C(=O)NNC(=O)c2ccccc2)c1	Shiga toxin inh active | CHX counter-2 inconclusive
O=C(O)c1ccn(Cn2cnc3ccccc32)n1	Shiga toxin inh 27 | CHX counter-2 inactive
CN1CC(c2ccccn2)C2(SC(=S)N(Cc3ccccc3)C2=O)C12C(=O)Nc1ccccc12 (stereo not drawn)	AMA1-RON2 inh inconclusive, Pf growth 96h inconclusive, Shiga toxin inh 71, Pf growth 48h inconclusive (no result: HCV inh) | CHX counter-2 inactive
C=CCN(c1ccccc1)S(=O)(=O)c1cccc(C(=O)N(CC)CC(=O)Nc2c(F)cccc2F)c1	Pf growth 48h inconclusive (no result: HCV inh)
O=C(O)C/C(=C\c1cc(Br)cs1)c1nc2ccccc2o1	Shiga toxin inh 40 | CHX counter-2 inactive
COc1cccc(-c2noc(CCC(=O)NCCc3ccccc3)n2)c1	Shiga toxin inh 49 | CHX counter-2 inactive
O=C1c2ccccc2C(=O)N1CCc1ccccc1	none (no result: CHX counter-1, Pf growth 96h, Shiga toxin inh, Pf growth 48h)
Cn1nc(C(=O)Nc2ccc(Br)cc2)cc1C(=O)Nc1ccc(Br)cc1	Pf growth 96h inconclusive
CN(C(=O)CSc1cc(Cl)ccc1Cl)C1CCS(=O)(=O)C1 (stereo not drawn)	none (no result: CHX counter-1, Pf growth 96h, Shiga toxin inh, Pf growth 48h)
CCN1C(=O)/C(=C/c2ccc(OC)c(OC)c2)N=C1SCC(=O)NCc1ccco1	Shiga toxin inh 26 | CHX counter-2 inactive
CO[C@@H]1CN(C)C(=O)c2ccc(NC(=O)c3ccccc3F)cc2OC[C@@H](C)N(CC2CCOCC2)C[C@@H]1C	none (no result: CHX counter-1, Pf growth 96h, Shiga toxin inh, HCV inh, Pf growth 48h)
O=C(/C=C/c1cn(CC(O)CN2CCCCC2)c2ccccc12)c1cccs1 (stereo not drawn)	Pf growth 96h inconclusive, Shiga toxin inh 32, HCV inh inconclusive, Pf growth 48h 8.3µM | CHX counter-2 inactive
CCOc1ccc2nc(SCC(=O)NC3CCCCC3)[nH]c2c1	Shiga toxin inh 44 | CHX counter-2 inactive
O=c1c2ccccc2ncn1C1CCCCC1	none
NNC(=O)c1c[nH]c2ccc(OCc3ccccc3)cc12	none (no result: CHX counter-1, Pf growth 96h, Shiga toxin inh, Pf growth 48h)
COc1ccc(NC(=O)CN2CCc3ccccc3C2)cc1OC	Pf growth 48h inconclusive
Cc1c(C)c2ccc(OC(C)C(=O)N3C[C@H]4C[C@@H](C3)c3cccc(=O)n3C4)c(C)c2oc1=O (stereo partly drawn)	Pf growth 96h inconclusive
CC(C)(C)S(=O)N1Cc2cc(C(=O)N[C@@H]3CCN(Cc4ccccc4)C3)nc(-c3cccc(-c4cc5ccccc5o4)c3)c2[C@@H]1CCO (stereo partly drawn)	none (no result: CHX counter-1, Pf growth 96h, Shiga toxin inh, HCV inh, Pf growth 48h)
O=C(N/N=C/c1ccc(F)cc1)c1c(O)c2ccccc2[nH]c1=O	none
COc1ccc(-c2nn(-c3ccccc3)cc2/C=N/O)cc1	Pf growth 48h inconclusive
CC1(c2nnnn2Cc2ccccc2)CCC(=O)N1CCOc1ccccc1 (stereo not drawn)	none (no result: CHX counter-1, Pf growth 96h, Shiga toxin inh, HCV inh, Pf growth 48h)
Cc1cc(C)c2nc(-c3ccccn3)cc(C(=O)NCc3ccco3)c2c1	Shiga toxin inh 10 | CHX counter-2 inconclusive
CC(C)C[C@H]1CN=C(Nc2ccccc2)N1CC1CCCC1	Pf growth 96h inconclusive, Pf growth 48h inconclusive
CCOC(=O)C1CCCCN1Cc1ccc(OC)c(OC)c1 (stereo not drawn)	HCV inh inconclusive
CC12CCC(c3c(C(=O)O)nn(-c4ccc(F)cc4)c31)C2(C)C (stereo not drawn)	none (no result: Pf growth 96h)
O=C(CCc1ccccc1)N1CCN(S(=O)(=O)c2cccs2)CC1	none
COc1ccccc1NC(=O)CSc1nnc(-c2ccco2)n1Cc1ccco1	Pf growth 96h inconclusive, Shiga toxin inh 63, HCV inh inconclusive | CHX counter-2 inactive
O=C(CN1CCN(c2ccccc2)CC1)N1N=CCC1c1ccccc1 (stereo not drawn)	Pf growth 96h inconclusive, HCV inh inconclusive
Cc1cc(N2CCCCCC2)nc(-c2ccccc2O)n1	Shiga toxin inh 59, HCV inh 13µM (no result: Pf growth 96h) | CHX counter-2 inactive
CCn1c(SCC(=O)Nc2cc(C)on2)nnc1-c1cccc(C)c1	Pf growth 96h inconclusive, Shiga toxin inh 93 | CHX counter-2 inactive
CCn1cc(C(=O)NCc2ccccc2Cl)cn1	Shiga toxin inh active | CHX counter-2 inactive
O=C(COc1ncnc2ccccc12)NCCC1=CCCCC1	Shiga toxin inh 41 | CHX counter-2 inactive
CC(=NO)C1(C)CC=CCC1CO (stereo not drawn)	none (no result: CHX counter-1, Pf growth 96h, Shiga toxin inh, HCV inh, Pf growth 48h)
CCC(=O)N1CCN(c2ccc(NC(=O)c3ccccc3)cc2)CC1	Shiga toxin inh 47 | CHX counter-2 inconclusive
COc1ccc(/C=C2/NC(=O)CNC2=O)cc1	none
O=C(NCc1ccccc1Cl)c1cnc2ccccc2n1	Shiga toxin inh 46, HCV inh inconclusive | CHX counter-2 inactive
COCCOC(=O)c1c(C)oc2ccc(OC(=O)c3ccco3)cc12	Shiga toxin inh active | CHX counter-2 inactive
